Here are results for 24 molecules from PubChem BioAssay AID720518 (National Center for Advancing Translational Sciences (NCATS), 2013).

Results filed as inconclusive are left out. Where a call stands in place of a potency, no number is given. The source made the active and inactive calls. The call rests on the fitted dose curve.

The nature of this test: qHTS for Inhibitors of Cell Surface uPA Generation: Wild-type Protective Antigen (WT-PrAg) Counterscreen for Cherry-picked Compounds. The conditions noted are these: cells, WT protective antigen toxicity counterscreen; series mostly up to 115 µM. A general note: Quantitative high-throughput screening tests each substance at several concentrations.
On to `CCN(CC)S(=O)(=O)c1ccc(C(=O)Nc2nnc(COC)o2)cc1`, for which the Potency result was “inactive”.

On to `CCOC(=O)c1c(NC(=S)NC)sc2c1CCCC2`, for which the Potency result was “inactive”.

As for `CCC(COC)NC(=O)CCc1nnc(Cc2c[nH]c3ccccc23)o1` (centres undefined), the Potency result was “inactive”.

On to `COc1cc(/C=N/NC(=O)c2ccncc2)ccc1O`, for which the Potency result is “inactive”.

On to `Cc1c(NC(=S)Nc2ccc(Cl)cc2)c(=O)n(-c2ccccc2)n1C`, for which the Potency result was “inactive”.

For the molecule `Cc1ccccc1C(=O)Nc1ccccc1N1CCCCC1`, the Potency entry was “inactive”.

With `COc1ccc(OC)c(NC(=O)C2CC2c2ccccc2)c1` (centres undefined), the Potency entry was “inactive”.

Regarding `COc1cccc(C(=O)NCc2ccc3[nH]c(C)cc3c2)c1`, the Potency result is “inactive”.

Consider `COC(=O)c1ccc(N2CCN(c3ccccc3)CC2)c(NC(=O)C2CC2)c1`, for which the Potency entry is “inactive”.

`CC(C)N1CCc2c(sc(NC(=O)CCc3ccccc3)c2C(N)=O)C1`: the Potency result is “inactive”.

`O=C(Nc1ccc(NC(=O)c2ccco2)c(Cl)c1)c1ccccc1`: the Potency entry was “inactive”.

On to `Cc1ccc(-n2ncc(C(=O)NC3CC3)c2C2CCN(C(=O)OC(C)(C)C)CC2)cc1`, for which the Potency result was “inactive”.

With `COC(=O)CSc1nc(N2CCOCC2)c2c(c1C#N)CCCC2`, the Potency result was “inactive”.

Take `CSc1ccccc1OCc1cc(C(=O)NCCCn2nc(C)cc2C)no1`: the Potency result is “inactive”.

Take `COc1ccc(S(=O)(=O)N2CCN(Cc3ccccc3)CC2)c(C)c1`: the Potency entry was “inactive”.

`COc1ccc(OC)c(S(=O)(=O)N2CCC(NC(=O)c3ccccc3)CC2)c1`: the Potency entry is “inactive”.

On to `CN(C)S(=O)(=O)c1cccc(C(=O)OCC(=O)NCc2ccc3c(c2)OCO3)c1`, for which the Potency entry is “inactive”.

On to `O=C1NCCN1C(=O)N(c1ccccc1)c1ccccc1`, for which the Potency result was “inactive”.

In the case of `COc1ccc(C(=O)CC2(C(=O)O)CCCCC2)cc1`, the Potency entry is “inactive”.

As for `COc1cc2cc(CN(CCN3CCOCC3)C(=O)Nc3ccc(F)cc3)c(=O)[nH]c2cc1OC`, the Potency entry was “inactive”.

For `Cc1cc(C)n2nc(CNS(=O)(=O)c3ccc(F)c(C)c3)nc2n1`, the Potency result was “inactive”.

With `O=C(NC1CCCCC1)C(c1ccco1)N(C(=O)c1csnn1)c1cccc(Cl)c1` (centres undefined), the Potency entry was “inactive”.

In the case of `CCCOc1ccc(S(=O)(=O)NNC(=O)c2cc3ccccc3o2)cc1`, the Potency result was “inactive”.

For the molecule `CN(CCC#N)C(=S)Nc1ccc(Oc2ccccc2)cc1`, the Potency result is “inactive”.
